Screening data from PubChem BioAssay.
Shown are actives, neighbours in structure and some others; about 11% of the full set was active somewhere.
ALDH1A1 block – inhibitors of human aldehyde dehydrogenase 1A1 | Potency, µM (titrated, usually from 75.3 µM), inactives show top-dose activity, negative = inhibition, most hits filed as inhibitors | P00352 | AID 1030 | Purified ALDH1A1, NADH fluorescence, propionaldehyde substrate | hit rate 7.3% among 220,000;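 also: potency is read from the fitted curve at half-maximal effect; plate controls were no enzyme wells and a reference inhibitor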
HPGD block – inhibitors of human 15-hydroxyprostaglandin dehydrogenase (HPGD); P15428; purified HPGD, NADH fluorescence kinetic, PGE2 substrate; Potency, µM, without a hit: at the top dose activity change, negative = inhibition, actives largely listed as inhibitors; hit rate 4.3% among 150,000; AID 894; also: potency is read from the fitted curve at half-maximal effect
Target sequence (P15428 whole entry, looked up): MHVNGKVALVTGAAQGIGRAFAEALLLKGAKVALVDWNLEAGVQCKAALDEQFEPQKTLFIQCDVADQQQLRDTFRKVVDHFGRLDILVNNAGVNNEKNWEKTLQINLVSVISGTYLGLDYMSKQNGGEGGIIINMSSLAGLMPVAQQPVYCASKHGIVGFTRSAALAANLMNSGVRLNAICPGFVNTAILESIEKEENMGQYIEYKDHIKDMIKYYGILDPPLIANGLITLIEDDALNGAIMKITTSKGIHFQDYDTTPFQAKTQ
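NADH formation kinetics: reaction with 30 uM PGE2 and 1 mM NAD+ (final), 20 nM enzyme, Tris-HCl pH 8 with Tween 20, after 15 min compound preincubation at room temperature. Fluorescence change, last versus first of five reads.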
PNC inhibitor – inhibitors of perinucleolar compartment assembly | PC3M PTB-GFP, PNC prevalence imaging, 16 h; active compounds read low | activity change (PNC), negative = inhibition, % at 10 µM | hit rate 3.1% among 140,000 | AID 2417;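 active = readout at or below -70, meaning at least 70% loss of cells showing the perinucleolar compartment, a nuclear body marking cancer cells; inconclusive = readout between -30 and a set limit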;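 also: plate controls were DMSO wells for no effect and camptothecin positive control wells for full effect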
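Read-out is percentage of cells bearing a perinucleolar compartment, from automated 20x imaging of fixed, Hoechst-stained PC3M PTB-GFP cells. Cells were seeded 4 h, then exposed 16 h to compound (23 nl of library stock) in duplicate plates.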
Active calls of the source: *; ? = inconclusive; · = not tested or not shown; [ ] = remark or other dose. Unless noted, calls follow the shape of the dose curve; as a rule, active = well fitted inhibition curve with a large enough effect (not every such curve was filed as active); inconclusive = small, poorly fitted or top-dose-only effect, or another doubt; inactive = no such curve, though single readings can be large or run the other way. Unless noted, % is scaled to controls: 0 for no effect and ±100 for the full control effect.

SMILES	ALDH1A1 block	HPGD block	PNC inhibitor
CCC1=NN=C(c2ccc(F)cc2)C(c2c[nH]c3ccccc23)N1O (configuration not stated)	?	-11%	-100*
O=C1NC(Cc2ccccc2)C(=O)N1CC(=O)N1CCCc2ccccc21 (configuration not stated)	-6%	·	·
COc1cccc(CN2CCN(Cc3cccc4nonc34)CC2CCO)c1 (configuration not stated)	7%	·	·
CC1CCC(C(=O)O)NC1c1cccc(N2CCCC2=O)c1 (configuration not stated)	14%[13.5 µM]	·	·
Cc1ccc(NC(=O)CCSCCC(=O)Nc2ccc(C)c(C)c2)cc1C	18µM*	-24%	46
O=C(NCCc1c[nH]c2ccccc12)C(=O)NCC1OCCCN1S(=O)(=O)c1cccs1 (configuration not stated)	25µM*	·	·
Cc1ccc(N2C(=O)c3ccccc3C2Nc2ccc(S(=O)(=O)N3CCOCC3)cc2)nc1 (configuration not stated)	?	-7%	1
Nc1ccc2c(c1)C(=O)C(=O)c1ccccc1-2	2.2µM*	2.2µM*	-81*
Cc1cc(N2C(=O)C=CC2=O)c([N+](=O)[O-])cc1C	0.79µM*	2.8µM*	-20
CCCCCCCCCCCC(CC1OC(=O)C1CCCCCC)OC(=O)C(CC(C)C)NC=O (configuration not stated)	-2%	-12%	·
CC(=O)c1ccc(NC(=O)COC(=O)c2ccccc2Sc2ccccc2C#N)cc1	6%	?	-7
CC(=O)N(CN1C(=O)c2ccccc2C1=O)c1ccc2c(c1)oc1ccccc12	4%	-8%	44
CCc1ccc(CCC(=O)Nc2ncc(Cc3ccccc3Cl)s2)o1	?	-26%	-91*
O=C(NC(=S)Nc1ccccc1N1CCCC1)c1ccc(-c2cccc([N+](=O)[O-])c2)o1	22µM*	25µM*	1
COc1ccc(-c2coc3c(O)c(OC)ccc3c2=O)cc1	?	-17%	·
CCOC(=O)CS(=O)(=O)c1nc(-c2ccc(F)cc2)cc(C(F)(F)F)n1	?	?	25
O=C(c1cnc2n(c1=O)CCS2)N1CCCc2ccccc21	-3%	-11%	?
N[C@@H](Cc1c[nH]c2ccc([N+](=O)[O-])cc12)C(=O)O	7%[13.5 µM]	-5%	·
CN(C)S(=O)(=O)c1cc(S(=O)(=O)N(C)C)c(Cl)cc1N	13µM*	-6%	10
N/C(Cc1ccc(Cl)c(Cl)c1)=N\OC(=O)c1ccc(Br)o1	7%	·	·
O=C1/C(=C/c2ccccc2)[C@@H](NC2CCCCC2)c2ccccc21	-13%[13.5 µM]	-21%	·
CNC(=O)c1ccccc1	-4%	-7%	·
CCOCCCNC(=O)C(NC(=O)c1cnccn1)c1ccc(C)cc1 (configuration not stated)	8%	2%	-19
O=C1CC(N2CCN(C/C=C/c3ccccc3)CC2)C(=O)N1Cc1cccs1 (configuration not stated)	-7%	-1%	-13
CCN(CC)c1ccc(NC(=S)Nc2ccc(F)cc2)cc1	11µM*	·	·
SMILES	ALDH1A1 block	HPGD block	PNC inhibitor
Cc1ccc(S(=O)(=O)N2CCN(S(=O)(=O)N3CCOCC3)CC2)cc1C	9%	-11%	-29
CCC(C)C1/C=C\CCCC(=O)N1Cc1ccc(C)cc1 (configuration not stated)	-7%	-10%	·
CCCn1c(Sc2nc3c(c(=O)[nH]c(=O)n3C)n2CCC)nc2c1c(=O)[nH]c(=O)n2C	-9%	14µM*	13
O=C(NC(=S)N1CCN(c2ccc(F)cc2)CC1)c1cccs1	-12%	·	·
Cc1cc(NC(=O)Cn2cc([N+](=O)[O-])cn2)no1	-9%	·	·
CC(C)(C)C1CCC(C(=O)OCC(=O)N2CCN(C(=O)c3ccco3)CC2)CC1 (configuration not stated)	-1%	·	·
CC(=O)c1cccc(NC(=O)N2CCCC2C(=O)Nc2c(C)cccc2C)c1 (configuration not stated)	25µM*	-8%	5
CCOC(=O)c1c(N)sc2c1CCSC2	13µM*	-22%	7
Fc1ccc(CSc2nnc(-c3cccnc3)o2)cc1	0%	·	·
O=C(Cn1cc(F)c(=O)[nH]c1=O)NCCO	4%	·	·
CC(=O)Nc1ccc2nc(SCC(=O)N3CCOCC3)sc2c1	4%	·	·
O=C1C=CC(=O)N1c1ccc(OC(F)F)cc1	0.71µM*	7.1µM*	-9
CCCCC1=C([O-])C2N=CC=CC2=[N+](c2ccccn2)C1=O (configuration not stated)	6%	-7%	-21
CCCN(Cc1ccccc1)C(=S)NC(=O)c1ccccc1[N+](=O)[O-]	-13%	·	·
O=C(CN1CCOCC1)N1CCCc2ccccc21	7.9µM*	·	·
CCOC(=O)CC(C)(C)/C(C)=N/Nc1ccc([N+](=O)[O-])cc1[N+](=O)[O-]	-6%	-17%	?
COC(=O)c1cc(=O)n(-c2ccc(F)cc2)c(=Nc2ccc(F)cc2)s1	7%	-6%	38
O=c1c2nnn(Cc3ccc(Cl)cc3)c2ncn1Cc1ccc(F)cc1	-2%	28µM*	-28
CC(O)CNCCNCc1cccs1 (configuration not stated)	15%	·	·
CCCn1c(SCC(=O)c2cc(OC)ccc2OC)nnc1-c1ccco1	7%	-10%	?
CCn1c(SCC(=O)Nc2ccc(C(=O)OC)cc2)nnc1-c1cccs1	6%	-10%	?
O=C(OCC(=O)N1CCc2ccccc2C1)c1cccc([N+](=O)[O-])c1	0%	4%	?
Cc1cc2oc3c(c(=O)c2cc1C)C(c1ccc(C(C)C)cc1)N(CCCN1CCOCC1)C3=O (configuration not stated)	4µM*	-19%	17
O=C(CSc1nc2c(c(=O)[nH]1)CCC2)Nc1cccc(Cl)c1	0%	14µM*	-1
S=c1[nH]nc(-c2ccncc2)n1/N=C/c1cccc2ccccc12	-7%	0.32µM*	-9
SMILES	ALDH1A1 block	HPGD block	PNC inhibitor
CCOC(=O)Cc1c(C)nc(Cc2ccc(OC(C)C)cc2)[nH]c1=O	4%	·	·
O=C1[C@H]2CCn3c(=O)n(-c4ccccc4)c(=O)n3[C@H]2[C@H](O)[C@H]2O[C@@H]12	16%[13.5 µM]	·	·
O=C(NC(=S)Nc1ccc(S(=O)(=O)N2CCCC2)cc1)C1CCC1	?	3%	4
O=C(O)c1ccccc1-c1ccccc1C(=O)Nc1ccc2c(c1)Cc1ccccc1-2	8%[13.5 µM]	-4%	·
COc1cccc(Cn2c(=O)c(C)nc3cnc(OC)nc32)c1	-3%	·	·
COCCOC(=O)c1c(C)oc2ccc(NS(=O)(=O)c3ccccc3)cc12	20µM*	-15%	24
CCc1cc2c(nc1CC)CCN(CC/C(C)=N/O[C@@H](C)c1cn([C@@H]3COC[C@@H]3O)nn1)C2	0%[13.5 µM]	·	·
CC(C)Oc1ccc(C2C(C(=O)c3ccco3)=C(O)C(=O)N2Cc2cccnc2)cc1 (configuration not stated)	-1%	-6%	-17
O=C(NNC(=S)NCCc1ccccc1)c1ccc(Br)s1	-6%	·	·
O=C1C(=O)c2ccc(-c3ccccc3)cc2-c2ccccc21	1%	-12%	-105*
COc1ccc(N2CCN(C(=O)NCc3ccc(OC)c(Cl)c3)CC2)cc1	-2%	·	·
O=C(CSc1ccc(-c2ccco2)nn1)NCc1ccc(F)cc1	?	-14%	-15
CC(=O)Oc1ccccc1C(=O)O	6%	-18%	·
Cc1ccc(S(=O)(=O)Nc2c(C)n(C)n(-c3ccccc3)c2=O)cc1C(=O)OCC(=O)N1CCCC(C)C1 (configuration not stated)	-1%	·	·
O=C(CCCNS(=O)(=O)c1cccc2nsnc12)NCc1ccc(F)cc1	?	-17%	34
CCOC(=O)[C@@H]1C(c2c(OC)cc(OC)cc2OC)=NO[C@@H]1C(=O)OCC	-3%	-8%	-23
CC(=O)NCCc1nc2ccccc2n1CCc1ccccc1	3%	·	·
COc1c(Cl)cc(C(=O)NN)cc1Cl	2.2µM*	·	·
CCOC(=O)c1csc(NC(=O)CSc2nnnn2-c2cccc(OC)c2)n1	-9%	-12%	-14
